# Compound activity deposited in PubChem by National Center for Advancing Translational Sciences (NCATS).
# Compounds with a hit are over-represented: about 3.2% of the library has one in this group of screens.
# A549 tox: kills or reduces viability of A549 cells in Nrf2 counter-screen; 0.16% of 390,000 active; Potency, µM (titrated, usually from 46 µM), for inactives: at the highest dose activity change, negative = cytotoxicity, most hits filed as inhibitors; A549 ARE-Fluc cells, CellTiter-Fluor viability, 18-24 h; note: potency is the fitted concentration of half-maximal effect; % is set by controls: 0 for no effect and ±100 for the full control effect
#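 A549 ARE-Fluc cells in 5% FBS OPTI-MEM, 5000 cells/well, rested 2 h then exposed to compounds in concentration-response for 18-24 h at 37 °C. Viability by CellTiter-Fluor fluorescence (Ex 405/Em 525) after 30 min; luciferase luminescence (BugLite, 15 min, RT) read afterwards.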
# Nrf2 inh: Nrf2 pathway inhibition | A549 ARE-Fluc reporter, luciferase luminescence, 18-24 h | Potency, µM (series often up to 46 µM), for the others: at the highest dose activity change, negative = inhibition, actives largely listed as inhibitors | 2.1% of 360,000 active | AID 504444; note: potency is the fitted concentration of half-maximal effect; % is set by controls: 0 for no effect and ±100 for the full control effect; nearly all actives have a fitted effect of over 60% in size
#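 Quantitative HTS in A549 cells stably bearing an antioxidant response element-firefly luciferase construct. Inhibition of Nrf2-driven transcription was scored by luminescence after 18-24 h of compound exposure at 37 °C.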
# BRCA1 expr up: BRCA1 expression activation; MCF7-BRCA1-FFLuc reporter, luminescence, 48 h; response scale: scaled: vehicle 0%, 10 µM genistein 100%; Potency, µM (highest dose often 46.1 µM), for inactives: top-dose activation, hits mostly activators; AID 624202; 1.1% of 380,000 active; note: potency is the fitted concentration of half-maximal effect; nearly all actives have a fitted effect of over 80% in size
#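 Activators of BRCA1 expression were detected as increased firefly luciferase luminescence in engineered MCF7 cells after 48 h compound incubation. Signals were scaled to genistein 10 microM as full activation.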
# IL-2 act: IL-2 activation. IL-2 activation reporter assay, cell-based qHTS; stimulated with anti-CD3/CD4/CD28 beads; in transgenic mouse T cells. activation, % (series mostly up to about 46 µM). 0.065% of 360,000 active. AID 652025; in the data active = activation above about 50%; inconclusive = mostly about 30% to 49%; note: 0% is about no effect
#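 First, unstimulated transgenic mouse T cells were exposed to compound for 60 min. Next, anti-CD3/anti-CD4-coated beads with anti-CD28 were added. Finally, after 18 h at 37 degrees C, EGFP and DsRed were imaged.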
# Nrf2 ARE act: activates Nrf2 signaling. AREc32 ARE-luciferase reporter (MCF7-derived line), luminescence, 24 h. Potency, µM (highest dose often 46.1 µM), inactives show top-dose activation, actives largely listed as activators. 0.31% of 410,000 active; note: potency is the fitted concentration of half-maximal effect; % of control where 0% means no effect; nearly all actives have a fitted effect of over 65% in size
#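 AREc32 cells carrying an ARE-driven firefly luciferase reporter were seeded at 1000 cells/well in OPTI-MEM with 5% FBS, then exposed to compound for 24 hr at 37 deg C. Luminescence was read with Steady-Glo after 30 min at RT.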
# p53 reactivation: re-activators of mutant p53; 0.063% of 320,000 active; H1299 p53-A138V BP100-luciferase reporter, luminescence, 24 h; Potency, µM (series often up to 92.2 µM), without a hit: at the top dose activity change, positive = activation, most hits filed as activators; AID 504706; note: potency is the fitted concentration of half-maximal effect; % of control where 0% means no effect; nearly all actives have a fitted effect of over 45% in size
#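 H1299 (p53-null), stable ts p53-A138V + BP100-Luc; 1000 cells/well, Opti-MEM/10% FBS; cpd 4 pt, 1:5; 24 h, 37 deg C, 5% CO2; detection reagent 10 min RT; luminescence.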
# Active calls of the source: *; ? = inconclusive; . = no result given; [ ] = dose if it differs, or a comment. Unless noted, calls come from the whole dose curve; as a rule, active = well fitted curve in the direction sought with a large enough effect; inconclusive = small, poorly fitted or top-dose-only effect, or another doubt; inactive = no such curve, though single readings can be large; an effect the other way counts as inactive or inconclusive.
SMILES,A549 tox,Nrf2 inh,BRCA1 expr up,IL-2 act,Nrf2 ARE act,p53 reactivation
CC(C)(C)OC(=O)NCc1nnc(-c2cc3ccccc3[nH]2)s1,-8.9%,15.9%,.,.,.,.
CN(C)c1ccc(S(=O)(=O)N2CCC(Cc3ccccc3)CC2)cn1,-4.1%,20.6µM*,-35.4%,0.1,-0.3%,-3.1%
S=c1[nH]nc(-c2ccco2)n1/N=C/c1cccc(Cl)c1Cl,-2.9%,2.9%,-8.2%,0.8,8.91µM*,-2.6%
CNS(=O)(=O)c1cccc(C(=O)OCC(=O)c2c(N)n(C)c(=O)n(C)c2=O)c1,-2.4%,1.5%,0.0%,1.5,-0.1%,0.5%
COc1ccc2nc(NC(=O)c3cc(=O)c4cc(C)cc(C)c4o3)sc2c1,-5.8%,10.0%,.,.,3.8%,.
COc1ccc(-c2cc(C(F)(F)F)n3nc(C(=O)Nc4sc5c(c4C#N)CCC(C)C5)cc3n2)cc1OC (centres undefined),6.5%,29.3%,.,.,-0.8%,.
Brc1cccc(-c2nc(-c3ccncc3)no2)c1,9.2%,.,64.4%,-4.1,11.2µM*,?
O=C(Nc1cccc(F)c1)c1cccnc1NCCc1ccccc1,-20.5%,23.1µM*,-50.2%,-0.9,2.6%,8.1%
COc1ccc(C(=O)Nn2cnc3ccccc3c2=O)c(OC)c1,1.1%,?,8.91µM*,1.5,-0.4%,12.2%
O=S1(=O)N=C(Oc2ccccc2C(F)(F)F)c2ccccc21,2.6%,?,.,.,.,.
O=C(NC(c1ccc(Cl)cc1)c1cc(Cl)c2cccnc2c1O)c1cccnc1 (centres undefined),?,10.3µM*,-83.5%,-1.3,2.9%,17.6%
Cn1nc(-c2ccc(Cl)cc2)nc2c(=O)n(C)c(=O)nc1-2,8.2µM*,-123.6%,-80.2%,.,.,-17.2%
COc1ccc(-c2c3c(=O)n(C)c(=O)n(C)c3c3c(-c4ccccc4)nc4ccccc4n23)cc1,-3.0%,11.4%,.,.,-0.9%,.
Cc1ccc(C2=NN(C(=O)CCC(=O)O)C(c3cn(-c4ccccc4)nc3-c3ccc(C)cc3)C2)cc1 (centres undefined),?,-17.5%,-13.1%,0.4,-0.8%,6.4%
Cn1nc(C(F)(F)F)c(C#N)c1N1CCN(c2ccc(F)cc2)CC1,-3.5%,11.6µM*,-21.0%,0.5,0.2%,-4.1%
O=C(Nc1nccs1)C1CCN(S(=O)(=O)c2ccc(F)cc2)CC1,2.3%,10.9%,-0.9%,-1.9,0.3%,-2.0%
CC(C)CNS(=O)(=O)c1ccc(CCC(=O)Nc2cc(Cl)ccc2Oc2ccccc2)cc1,-0.9%,.,14.9%,-0.3,4.4%,0.2%
Cc1cccc(NS(=O)(=O)c2ccc3c(c2)CCN3C(=O)CCC(=O)O)c1,4.9%,1.3%,20.2%,-3.1,-0.4%,6.2%
COc1ccc(CCNC(=O)C2CCN(c3ncnc4c3nc3n4CCCCC3)CC2)c(OC)c1,4.0%,-26.8%,.,.,0.1%,.
O=Cc1ccc(Oc2cc(-c3ccccc3)nc(-c3ccccc3)n2)cc1,7.4%,?,-71.6%,1.9,0.1%,-3.2%
Cc1ccc(Nc2cc(C)c(C#N)c3nc4ccccc4n23)cc1Cl,-1.1%,3.8%,.,.,0.5%,.
CCCCCCCCCCCCCCCC[n+]1cccc2ccccc21,-17.5%,25.9µM*,-65.0%,-0.8,-3.5%,-5.3%
O=C(Nc1ccccc1Cl)N1CCCN(c2nc(-c3ccccc3)ns2)CC1,-15.7%,?,-53.4%,-0.3,4.1%,-1.2%
CCN1CCc2c(sc(NC(=O)c3ccc(S(=O)(=O)N(CC)c4ccccc4)cc3)c2C(N)=O)C1,23.1µM*,16.4µM*,-41.2%,?,12.5%,-1.3%
Fc1ccc(CSc2ccc(-c3ccco3)nn2)cc1,2.4%,?,7.08µM*,1.9,13.2%,?
SMILES,A549 tox,Nrf2 inh,BRCA1 expr up,IL-2 act,Nrf2 ARE act,p53 reactivation
O=C(Nc1ncc(Cc2ccccc2Cl)s1)c1ccc(-c2cccc([N+](=O)[O-])c2)o1,11.3%,16.4µM*,-3.2%,0.4,-0.6%,1.6%
CC(C)Cn1cnc2c(c(-c3ccccc3)c(-c3ccccc3)n2Cc2ccco2)c1=N,23.1µM*,-20.5%,-106.4%,-1.7,3.1%,0.9%
Cc1cccc(S(=O)Cc2ccc(C(=O)NC3CCCCCC3)o2)c1 (centres undefined),0.7%,14.6%,.,.,-0.5%,.
COc1ccc(CNc2nc3c(-c4ccccc4)nnn3c3ccccc23)cc1,-1.3%,5.1%,-46.2%,.,6.5%,.
Cc1ccccc1Cn1c(=O)n(CC2CCC(C(=O)N3CCC(C)CC3)CC2)c(=O)c2sccc21 (centres undefined),?,23.1µM*,.,.,-0.7%,.
O=C(O)c1ccc(Cl)c(S(=O)(=O)N2CCCCCC2)c1,?,25.9µM*,0.2%,-0.7,0.2%,-2.9%
COc1ccc(OC)c(CNn2c(-c3cccc(C)c3)nc3ccccc3c2=O)c1,-14.0%,18.4µM*,5.1%,-1.8,-0.6%,-6.8%
COc1ccc(C(=O)Nc2ccc(N3CCCCC3)cc2)cc1Br,-0.4%,12.3%,3.55µM*,0.7,2.5%,24.0%
Cc1ccc2oc(C(=O)N(C)Cc3ccon3)c(C)c2c1,23.4%,?,8.91µM*,2.9,5.2%,20.8%
Cc1cc(C(=O)NCCC2=CCCCC2)ccc1[N+](=O)[O-],-4.2%,?,5.01µM*,-0.8,2.2%,7.1%
Cc1sc(NC(=O)c2ccc(F)cc2)c(CN2CCCCCC2)c1C,-9.6%,17.3%,23.4%,15.2,12.6µM*,?
COc1ccc(C2CC(=O)c3c([nH]c(C(=O)OCc4ccccc4)c3C)C2)cc1 (centres undefined),-4.4%,?,.,.,-1.1%,.
COc1ccc(NC(=O)C(c2ccccc2)n2c(=O)c(-c3cc4ccccc4[nH]3)nc3ccccc32)cc1 (centres undefined),.,.,.,-0.8,.,.
COc1ccc(CCNC(=O)c2ccc3nc(-c4ccco4)c(-c4ccco4)nc3c2)cc1OC,-19.4%,23.1µM*,-69.8%,-1.6,3.3%,-3.4%
COC1=CC(=O)C=C(OC)C1=O,-13.9%,?,-50.1%,-0.5,-2.9%,.
CCOC(=O)c1cc(-c2nnc(-c3ccc(Cl)cc3)o2)c(C)nc1C,-7.4%,-0.3%,-0.7%,2.6,5.3%,3.5%
O=C(O)Cc1ccc(C(=O)c2ccccc2)s1,4.9%,1.7%,15.8%,-0.9,-1.1%,4.8%
COc1cccc(CNC(=O)c2cc3c(C)nc4ccccc4c3o2)c1,-23.1%,-92.0%,-37.9%,-3.4,0.3%,-3.5%
Cc1ccc(Cl)cc1N1CCN(c2cccc[n+]2C)CC1,2.5%,8.2µM*,-39.7%,-2.9,-0.6%,-3.7%
O=C1NC(=S)S/C1=C\c1ccc(SCc2ccccc2)o1,?,20.6µM*,-37.0%,0.1,24.9%,1.0%
Cc1ccc(NC(=O)C(=O)c2cc(C)n(-c3ccc(F)cc3)c2C)cc1C,0.1%,1.2%,.,.,5.0%,.
O=C(NCCCN1CCN(c2ccccc2F)CC1)c1nnc(Cc2ccc(Cl)cc2Cl)o1,-15.0%,18.4µM*,.,.,3.9%,.
